Test results as given in PubChem BioAssay (NCI).
The panel holds about 83,000 compounds, 20% with a hit somewhere; the sample as a whole holds those more often.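 48-hour exposure, single concentration, 96-well plates; percent growth endpoint where 0 means no net growth. Active: below 10.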 A number with no mark means an inactive call. Calls of active or inactive are those of the source.

Columns and labels:
Experiment in all cases: NCI-60 one-dose screen, 48 h (100 = growth as untreated, 0 = no growth, -100 = all killed)
Settings in all cases: 10 µM unless noted
[1] = tested on: NCI-H23 lung
[2] = tested on: NCI-H226 lung
[3] = tested on: NCI-H322M lung
[4] = tested on: HOP-62 NSCLC
[5] = tested on: NCI-H460 lung
[6] = tested on: HOP-92 NSCLC
[7] = tested on: NCI-H522 lung
[8] = tested on: A549/ATCC NSCLC
[9] = tested on: 786-0 renal
[10] = tested on: COLO 205 colon
[11] = tested on: DU-145 prostate
[12] = tested on: K-562 leukemia
[13] = tested on: MALME-3M melanoma
[14] = tested on: MDA-MB-231 breast
[15] = tested on: RXF 393 renal
[16] = tested on: SF-268 CNS
[17] = tested on: SF-295 CNS
[18] = tested on: SF-539 CNS
[19] = tested on: UACC-257 melanoma
[20] = tested on: M14 melanoma

Compound | growth [1] | growth [2] | growth [3] | growth [4] | growth [5] | growth [6] | growth [7] | growth [8] | growth [9] | growth [10] | growth [11] | growth [12] | growth [13] | growth [14] | growth [15] | growth [16] | growth [17] | growth [18] | growth [19] | growth [20]
COc1ccc(CC(C)=C(c2ccc(OCCN3CCCCCC3)cc2)c2ccc(OCCN3CCCCCC3)cc2)cc1 | -87.9% (active) | -74.4% (active) | -99.3% (active) | -77.4% (active) | -95% (active) | -73.7% (active) | -82.4% (active) | -86% (active) | -72.1% (active) | -67.5% (active) | -96.2% (active) | -55.4% (active) | -91.9% (active) | -98.2% (active) | -82.1% (active) | -81.2% (active) | -93.3% (active) | -95.8% (active) | -76.3% (active) | -67.3% (active)
COc1ccccc1/C=C1\Oc2cc(OCCN3CCCC3)ccc2C1=O | 82.8% | 85.3% | 99.8% | 96.4% | 84.6% | 59.5% | 89.8% | 95.3% | 82.5% | 95.4% | 89.2% | -5.04% (active) | 104% | 81.8% | 71.5% | 91.3% | 95.4% | 85.9% | 95% | 77.2%
NS(=O)(=O)c1ccc(Cn2c(SCC(=O)N/N=C/c3ccccc3O)nc3ccccc3c2=O)cc1 | 63.2% | 57% | 46.8% | 35.5% | 49.1% | 54% | -1.28% (active) | 69.4% | 71.1% | 29.1% | 72.5% | 36.6% | 59% | 30.1% | 72.2% | 38.2% | 65.9% | 54.3% | 70.6% | 42%
CCOC(=O)/C(C#N)=C1/NNC(=Nc2cccnc2)S1 | 97.7% | 96.2% | 105% | 90.8% | 99.3% | 93.9% | 85.3% | 85.3% | 98% | 103% | 105% | 99.8% | 105% | 98.8% | 110% | 100% | 98.9% | 102% | 78.3% | 95.9%
CCCCCCNC(=O)Nc1ccc2cc3ccc(NC(=O)NCCCCCC)cc3nc2c1 | -39% (active) | 79.5% | 22.8% | 18.1% | -11.9% (active) | 68.9% | -67.1% (active) | 23.7% | 27.5% | 17.5% | 21.7% | -29.6% (active) | -35.7% (active) | -23.6% (active) | -47.7% (active) | -62.8% (active) | -47.5% (active) | -77.1% (active) | 72.6% | 28.5%
O=[N+]([O-])CC(c1ccccc1F)c1c[nH]c2ccccc12 (stereo not given) | 82.5% | 81.9% | 96% | 69% | 94.8% | 80.9% | 23.2% | 70% | 87.7% | 80.4% | 97.2% | 17.9% | 66.9% | 56.5% | 80% | 80.4% | 67.9% | 76.3% | 87.1% | 52.3%
O=C(c1nc2ccccc2[nH]1)C1C(c2ccc(Br)cc2)C2CC3CCCC[C@H]3N2[C@@]12C(=O)Nc1cc(Cl)ccc12 (stereo not given in full) | 54.5% | 51.8% | 56.1% | 62.4% | 16.8% | 52.1% | 59.1% | 33% | 42% | 21.8% | 52% | 25.3% | 32% | 41.6% | 34% | 42% | 31.6% | 56% | 43.2% | 26.9%
Cc1ccc(NC(C(=O)c2ccccc2)c2ccccc2)cc1 (stereo not given) | 59.5% | 75.3% | 97.3% | 80.2% | 46.9% | 39.8% | 34.4% | 58% | 75.5% | 41.9% | 58.2% | 46.5% | -2.02% (active) | 72.4% | 95.2% | 68.6% | 53.2% | 78.4% | 10.5% | 77.6%
